Most compounds without a hit are left out; they make up all but 7.5% or so of the library.
Luc counter = Counterscreen for Luciferase (Kinase-Glo TM) Inhibition. Kinase-Glo luciferase, ATP luminescence, 8 min. Potency, µM (top dose mostly 38.3 µM), actives largely listed as inhibitors. 200,000 tested, 0.28% active. AID 1379, 2008; further: nearly all actives have a fitted effect of over 60% in size
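Kinase-Glo luciferase light output from ATP and luciferin was measured with 10 uM ATP, within the enzyme's linear range. Buffer: 50 mM imidazole pH 7.2, 50 mM KCl, 7 mM MgCl2, 0.01% Tween 20, 0.05% BSA; luminescence read after 8 min at ambient temperature.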
NPC1 prom act = qHTS Assay for NPC1 Promoter Activators; AID 485313, 2010; 320,000 tested, 2.4% active; Huh7 NPC1 promoter luciferase reporter, 24 h; Potency, µM (titrated, usually from 9.22 µM), usual class: activators; further: nearly all actives have a fitted effect of over 60% in size
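Stably transfected Huh7 (NPC1 promoter→luciferase), 1500 cells/well in Opti-MEM + 10% FBS, 2 h settle, then compound 24 h at 37 °C. Luminescence after 10 min with Amplite reagent.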
ELG1 genotoxic = qHTS screen for small molecules that induce genotoxicity in human embryonic kidney (HEK293T) cells expressing luciferase-tagged ELG1 | HEK293T ELG1-luciferase reporter, luminescence, 16 h | Potency, µM (top dose mostly 46 µM), hits mostly activators | 330,000 tested, 1.3% active; further: nearly all actives have a fitted effect of over 60% in size
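Step 1: seed 2,000 HEK293T ELG1-luciferase cells per well. Step 2: add compound or DMSO, incubate 16 hr at 37 °C. Step 3: ONE-Glo, 30 min at room temperature, read luminescence.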
Rab9 prom act = qHTS Assay for Rab9 Promoter Activators. 320,000 tested, 2.8% active. Huh7 Rab9 promoter-luciferase reporter, luminescence, 24 h. Potency, µM (top dose mostly 9.22 µM), hits mostly activators; further: nearly all actives have a fitted effect of over 60% in size
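Luciferase signal after 10 min detection reagent at ambient indicates Rab9 promoter upregulation; stably transfected Huh7 cells were treated 24 h with compound in DMSO at 37 °C, 5% CO2.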
SMN2 splice up = qHTS Assay for Enhancers of SMN2 Splice Variant Expression; HEK293 SMN2-luciferase splicing reporter, luminescence, 30-36 h; Potency, µM (highest dose often 46.1 µM), actives largely listed as activators; 210,000 tested, 2.8% active; AID 1458, 2008; further: nearly all actives have a fitted effect of over 55% in size
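HEK293 cells carry an SMN2 minigene-luciferase reporter in which exon 7 inclusion puts luciferase in frame. Cells were seeded at 2000 cells/well, attached for 10-12 hours, then exposed to compounds for 30-36 hours at 37C before ONE-Glo luminescence.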
FLuc counter = qHTS profiling assay for firefly luciferase inhibitor/activator using purifed enzyme and Km concentrations of substrates (counterscreen for miR-21 project); purified FLuc, Km substrates, luminescence inhibition; Potency, µM (doses to about 57.5 µM), most hits filed as inhibitors; 360,000 tested, 6.9% active; AID 588342, 2011; further: nearly all actives have a fitted effect of over 55% in size
Target sequence (P08659 whole entry, looked up): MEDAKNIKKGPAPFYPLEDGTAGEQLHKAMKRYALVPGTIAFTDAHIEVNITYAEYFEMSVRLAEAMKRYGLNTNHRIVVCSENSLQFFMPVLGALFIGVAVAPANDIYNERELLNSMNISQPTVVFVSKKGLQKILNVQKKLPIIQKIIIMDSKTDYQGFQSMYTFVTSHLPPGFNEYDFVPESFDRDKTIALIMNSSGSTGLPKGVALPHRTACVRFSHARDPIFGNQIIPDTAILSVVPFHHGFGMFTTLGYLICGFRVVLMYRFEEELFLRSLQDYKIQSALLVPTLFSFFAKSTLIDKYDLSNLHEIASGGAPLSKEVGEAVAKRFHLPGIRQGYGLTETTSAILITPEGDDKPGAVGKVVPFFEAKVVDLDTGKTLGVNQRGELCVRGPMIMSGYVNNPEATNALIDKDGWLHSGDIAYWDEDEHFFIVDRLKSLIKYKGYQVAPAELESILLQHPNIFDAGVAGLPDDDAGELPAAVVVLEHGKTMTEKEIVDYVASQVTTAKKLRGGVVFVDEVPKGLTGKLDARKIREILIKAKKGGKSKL
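Purified P. pyralis luciferase, 10 nM final, with Km-level 10 uM D-luciferin and 10 uM ATP in 50 mM Tris acetate pH 7.5, 10 mM Mg acetate, 0.01% Tween-20, 0.05% BSA; 6-point qHTS titration about 60 µM downward; luminescence read.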
Numbers stand for hits. The call rests on the fitted dose curve; in most records, active means well fitted curve in the direction sought with a large enough effect; inconclusive means small, poorly fitted or top-dose-only effect, or another doubt; inactive means no such curve, though single readings can be large; an effect the other way counts as inactive or inconclusive.

O=C(NCc1ccc(F)cc1)c1ccccc1OCc1ccccc1 was read as Luc counter inactive, NPC1 prom act inactive, ELG1 genotoxic inactive, Rab9 prom act inactive, SMN2 splice up inactive and FLuc counter inactive.
For Cn1nccc1C(=O)Nc1ccn(C23CC4CC(CC(C4)C2)C3)n1 the results were Luc counter inactive, NPC1 prom act inactive, ELG1 genotoxic inconclusive, Rab9 prom act inactive, SMN2 splice up inactive and FLuc counter 27µM.
CCOC(=O)c1cc(-c2ccc(OC)cc2)n(CCC(=O)Nc2cccc(C)c2C)c1C was read as FLuc counter inactive.
For Cc1c(CC(=O)N[C@H](C(=O)O)C(C)C)c(=O)oc2cc3c(cc12)CCC(C)(C)O3 the results were NPC1 prom act 2.82µM, ELG1 genotoxic inconclusive, Rab9 prom act 1.78µM and FLuc counter 10.7µM.
CC(C)(C)NC(=O)Cn1c(=O)n(CC(=O)NC(C)(C)C)c2ccccc21 was read as Luc counter inactive, NPC1 prom act inactive, ELG1 genotoxic inactive, Rab9 prom act inactive, SMN2 splice up inactive and FLuc counter inactive.
`Cc1nc(CN(C)C(=O)c2cc(COc3c(F)cccc3F)on2)cs1` gave Luc counter inactive, NPC1 prom act inactive, ELG1 genotoxic inactive, Rab9 prom act inactive and FLuc counter inactive.
For COc1cccc(/C=N/NC(=O)CN(C)S(=O)(=O)c2ccccc2)c1OC the results were NPC1 prom act inactive, ELG1 genotoxic inactive, Rab9 prom act inactive and FLuc counter 21µM.
For CC(C)(C)n1ncc2c(=O)n(CC(=O)NCc3ccco3)cnc21 the results were Luc counter inactive, NPC1 prom act 3.2µM, ELG1 genotoxic inconclusive, Rab9 prom act 3.2µM, SMN2 splice up 13µM and FLuc counter inconclusive.
CCN(C(=O)c1cc2c(=O)oc3ccccc3c2s1)c1ccc(C)c(C)c1 was read as SMN2 splice up inactive and FLuc counter inactive.
For O=C(Nc1cccnc1)Nc1cc(Cl)cc(Cl)c1 the results were Luc counter inactive, NPC1 prom act inactive, ELG1 genotoxic inactive, Rab9 prom act inactive and FLuc counter inconclusive.
Screening CC(=O)c1c(C)[nH]c(C(=O)OCC(=O)Nc2nnc(-c3ccccc3)o2)c1C returned NPC1 prom act inactive, ELG1 genotoxic inactive, Rab9 prom act inactive and FLuc counter 21µM.
CCCN1CCC(=O)N([C@H](CSc2ccc(OC)cc2)CC(C)C)CC1 was read as NPC1 prom act inconclusive, ELG1 genotoxic inconclusive, Rab9 prom act inconclusive and FLuc counter 15.1µM.
`Cc1ccc(S(=O)(=O)N2CCCCC2)cc1` gave NPC1 prom act inactive, ELG1 genotoxic inactive, Rab9 prom act inactive and FLuc counter inactive.
For CCCN(CCC)C(=O)Cn1c(=O)n(Cc2ccc(C(=O)NCCc3ccc(Cl)cc3)cc2)c(=O)c2ccccc21 the results were SMN2 splice up inactive and FLuc counter inconclusive.
CC(=O)c1c(C)oc2c1cc(O)c1ccccc12 was read as NPC1 prom act inactive, ELG1 genotoxic inactive, Rab9 prom act inactive and FLuc counter inactive.
`O=C(Nc1ncc2c(n1)-c1ccccc1CC2)c1cccs1` gave Luc counter inactive, NPC1 prom act inactive, ELG1 genotoxic inactive, Rab9 prom act inactive, SMN2 splice up inactive and FLuc counter 19µM.
`Cc1cc(NC(=O)c2nn3cccnc3c2Cl)no1` gave Luc counter inactive, NPC1 prom act 1.78µM, ELG1 genotoxic inconclusive, Rab9 prom act 1.41µM, SMN2 splice up 10µM and FLuc counter 10.7µM.
For CC[N+](CC)(CC)CC(=O)Nc1ccc(SC(F)F)cc1 the results were Luc counter inactive, NPC1 prom act inactive, ELG1 genotoxic inactive, Rab9 prom act inactive, SMN2 splice up inactive and FLuc counter inactive.
Screening CCC(C)NC(=S)Nc1ccccc1 (stereo not given) returned NPC1 prom act inactive, ELG1 genotoxic inactive, Rab9 prom act inactive and FLuc counter inactive.
Screening CC(C)Cc1cc(C(=O)Nc2ccc(F)cc2F)no1 returned Luc counter inactive, NPC1 prom act inactive, ELG1 genotoxic 16µM, Rab9 prom act inactive, SMN2 splice up inactive and FLuc counter 11µM.
